Bioassay records (PubChem BioAssay)
ALDH1A1 block: inhibitors of human aldehyde dehydrogenase 1A1; AID 1030; Potency, µM (titrated, usually from 75.3 µM), for the others: at the top dose activity, negative = inhibition, actives largely listed as inhibitors; actives 7.3% (n = 220,000); Purified ALDH1A1, NADH fluorescence, propionaldehyde substrate; active means well fitted inhibition curve with a large enough effect, not every such curve was filed as active; inconclusive means small, poorly fitted or top-dose-only effect, or another doubt; inactive means no such curve, though single readings can be large or run the other way;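 further: plate controls were no enzyme wells and a reference inhibitor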
Target sequence (P00352 whole entry, looked up): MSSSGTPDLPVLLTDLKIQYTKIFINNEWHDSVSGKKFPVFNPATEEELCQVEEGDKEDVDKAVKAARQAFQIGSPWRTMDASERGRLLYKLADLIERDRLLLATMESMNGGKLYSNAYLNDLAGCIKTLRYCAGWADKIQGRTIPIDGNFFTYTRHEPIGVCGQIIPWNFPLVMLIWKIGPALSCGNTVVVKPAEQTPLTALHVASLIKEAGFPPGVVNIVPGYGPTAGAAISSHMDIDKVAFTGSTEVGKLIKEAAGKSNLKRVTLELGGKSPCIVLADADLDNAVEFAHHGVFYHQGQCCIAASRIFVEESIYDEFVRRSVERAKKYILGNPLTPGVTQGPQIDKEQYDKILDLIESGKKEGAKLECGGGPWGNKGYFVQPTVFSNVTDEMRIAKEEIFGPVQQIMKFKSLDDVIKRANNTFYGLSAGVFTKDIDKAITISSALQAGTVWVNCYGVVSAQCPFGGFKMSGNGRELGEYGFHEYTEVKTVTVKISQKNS
Sfp inh: inhibitors of Bacillus subtilis Sfp phosphopantetheinyl transferase | Q9F4F7 | Biochemical Sfp PPTase activity, qHTS | Potency, µM, for inactives: largest response in the series, negative = inhibition, most hits filed as inhibitors | actives 3.5% (n = 310,000);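 further: the enzyme is Sfp with the accession as filed and its product quenches rhodamine fluorescence; 0% = enzyme reaction without inhibitor and -100% = no enzyme wells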
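Fluorescence-quenching assay with 15 nM Sfp, 5 uM rhodamine-CoA and 12.5 uM BHQ-2-labelled ybbR peptide in pH 7.6 Hepes/MgCl2 buffer. Enzyme was pre-incubated with compound for 15 min at room temperature. Rate was taken from the 30-min fluorescence change (525/598 nm).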
RORg inh: blocks mouse ROR gamma transcriptional activity | actives 5.4% (n = 310,000) | P51450 | AID 2551 | Drosophila S2 Gal4-RORgamma UAS-luciferase reporter, 20 h | Potency, µM (top dose mostly 53.6 µM), for the others: at the top dose activity change, negative = inhibition, hits mostly inhibitors; further: nearly all actives have a fitted effect of over 60% in size
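In this cell-based reporter format, copper sulfate (700 uM final) drives Gal4–ROR gamma fusion expression from a metallothionein promoter in Drosophila Schneider cells; compounds preincubated 1 hr, reporter read after 20 hr at ambient temperature.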
Gal4-VP16 FLuc: Gal4-VP16 reporter inhibition counter-screen; actives 3.5% (n = 310,000); Drosophila S2 Gal4-VP16 UAS-luciferase, luminescence, 20 h; Potency, µM (titrated, usually from 53.6 µM), for inactives: at the highest dose activity, negative = inhibition, actives largely listed as inhibitors; AID 2546;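 further: Gal4-VP16 expression switched on by copper sulfate through the metallothionein promoter; nearly all actives have a fitted effect of over 50% in size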
PLK1 PBD block: blocks phosphopeptide binding to human PLK1 polo-box domain; actives 2.8% (n = 360,000); Potency, µM, inactives show max response, negative = inhibition, usual class: inhibitors; Plk1 PBD binding of FITC phosphopeptide, fluorescence polarization; AID 720504; P53350; further: series mostly up to about 57 µM; nearly all actives have a fitted effect of over 65% in size
The depositor's hits bear a star; [ ] = remark or other dose. In the library only some 12% were active in any assay of this set; here they are far more common. Unless noted, the call rests on the fitted dose curve; in most records, active means well fitted curve in the direction sought with a large enough effect; inconclusive means small, poorly fitted or top-dose-only effect, or another doubt; inactive means no such curve, though single readings can be large; an effect the other way counts as inactive or inconclusive. Unless noted, on the % scale 0 is the no-effect control and ±100 the full control effect; potency means the concentration at half of the fitted maximal effect.

`Cc1oc(-c2ccccc2Cl)nc1CSCC(=O)O` gave ALDH1A1 block -10.4%, Sfp inh 26.0%, RORg inh -126.5%, Gal4-VP16 FLuc 7.94µM* and PLK1 PBD block -7.4%.
Cc1ccc(N/N=C2\CS(=O)(=O)N(C)c3ccsc32)cc1 was read as ALDH1A1 block -3.2%, Sfp inh -17.7%, RORg inh -2.1%, Gal4-VP16 FLuc -4.5% and PLK1 PBD block -17.7%.
Screening CN(C)S(=O)(=O)c1cccc(NC(=S)NNC(=O)c2cc3ccccc3cc2O)c1 returned PLK1 PBD block 23.8µM*.
Screening N#Cc1ccc(-c2csc(NC(=O)c3ccc(S(=O)(=O)N4CCc5ccccc5C4)cc3)n2)cc1 returned ALDH1A1 block 0.8%, Sfp inh 5.0%, RORg inh -22.6%, Gal4-VP16 FLuc -29.7% and PLK1 PBD block -7.9%.
Screening Cn1c(=O)c(=O)n(C)c2cc(S(=O)(=O)NCc3ccc(Cl)cc3)ccc21 returned ALDH1A1 block inconclusive, Sfp inh 18.8%, RORg inh -3.2%, Gal4-VP16 FLuc -0.3% and PLK1 PBD block 10.6µM*.
CCNc1ncc2nc(-c3cccc(C#N)c3)c(=O)n(Cc3cccc(OC)c3)c2n1 was read as ALDH1A1 block 10.5%, Sfp inh 26.5%, RORg inh -2.0% and Gal4-VP16 FLuc 4.2%.
Screening COC(=O)C1=C(C)N(Cc2ccccc2)[C@]23O[C@](C(=O)OC)(C(=O)N2C1c1ccccc1)C1CCOC(=O)C13 (stereo partly drawn) returned ALDH1A1 block 12.2%[13.5 µM], Sfp inh -2.3%, RORg inh -14.5%[10 µM] and Gal4-VP16 FLuc 1.8%[10 µM].
Screening CCOC(=O)c1c(NC(=O)C2=C(C)NC(=S)NC2c2ccc(F)cc2F)sc(C)c1C (stereo not drawn) returned ALDH1A1 block 11.2µM*, Sfp inh -8.5%, RORg inh 2.82µM*, Gal4-VP16 FLuc 6.31µM* and PLK1 PBD block -9.9%.
`COc1ccc(S(=O)(=O)Nc2cc(C(C)C)c(O)cc2C)cc1` gave ALDH1A1 block 0.316µM*, Sfp inh 6.8%, RORg inh 15.8µM*, Gal4-VP16 FLuc inconclusive and PLK1 PBD block -9.9%.
`CCN(CC)CCNC(=O)CCn1c(=S)[nH]c2cc3c(cc2c1=O)OCO3` gave ALDH1A1 block 16.8%, Sfp inh -11.6%, RORg inh inconclusive, Gal4-VP16 FLuc -5.4% and PLK1 PBD block -4.2%.
Screening O=C(Cc1ccccc1)NCC(=O)N1CCC1 returned Sfp inh 7.0%, RORg inh -5.3%, Gal4-VP16 FLuc -7.5% and PLK1 PBD block -3.0%.
Screening O=C(CCCCCNC(=S)Nc1ccccc1)C[N+](=O)[O-] returned ALDH1A1 block 3.55µM*, Sfp inh -27.7%, RORg inh inconclusive, Gal4-VP16 FLuc -11.1% and PLK1 PBD block -26.7%.
CC(C)(C)CC(=O)Nc1nnc(C(F)(F)F)s1 was read as ALDH1A1 block 2.4%, Sfp inh 18.9%, RORg inh inconclusive, Gal4-VP16 FLuc 8.8% and PLK1 PBD block -3.6%.
CCN1C(=O)C(O)(C2COC(C)(C)CC2=O)c2cc(Br)ccc21 (stereo not drawn) was read as ALDH1A1 block 8.91µM*, Sfp inh -2.5%, RORg inh 17.4%, Gal4-VP16 FLuc -4.6% and PLK1 PBD block -6.4%.
COc1ccc(C(=O)NC(=S)Nc2ccc(CN3CCOCC3)cc2)cc1OC was read as Sfp inh 4.2%, RORg inh inconclusive, Gal4-VP16 FLuc -6.2% and PLK1 PBD block -19.7%.
For COCCNC(=O)CSc1nc2ccc(N3CCOCC3)cc2c(=O)n1Cc1ccc(OC)cc1 the results were ALDH1A1 block inconclusive, Sfp inh inconclusive, RORg inh 10µM*, Gal4-VP16 FLuc 14.1µM* and PLK1 PBD block -18.9%.
Screening COc1c(O)ccc(/C=N/NC(=O)c2ccc3c(c2)OCCO3)c1[N+](=O)[O-] returned Sfp inh 20.3%, RORg inh 1.12µM*, Gal4-VP16 FLuc 1.58µM* and PLK1 PBD block -18.5%.
`CCOC(=O)Nc1ccc2c(c1)C(=NNC(=S)NC)c1ccccc1-2` gave PLK1 PBD block -3.2%.
Cc1ccc(Cl)cc1NC(=S)N1CCCCCC1 was read as Sfp inh 9.4%, RORg inh 10µM*, Gal4-VP16 FLuc inconclusive and PLK1 PBD block -6.0%.
`COc1ccc(NS(=O)(=O)c2cc(N)ccc2N2CCCCC2)cc1` gave PLK1 PBD block -7.3%.
COc1ccc(-n2ccc(=O)c3c2CCCC3=O)cc1 was read as ALDH1A1 block inconclusive, Sfp inh -5.1%, RORg inh -13.0%[10 µM], Gal4-VP16 FLuc 2.7% and PLK1 PBD block 0.3%.
Screening N#C/C(=C\c1cccc(NC(=O)c2ccccc2Cl)c1)C(=O)NCCc1ccccc1 returned ALDH1A1 block 25.1µM*, Sfp inh 8.4%, RORg inh inconclusive, Gal4-VP16 FLuc inconclusive and PLK1 PBD block -12.2%.
Cc1cccc(C)c1NC(=O)c1c(-c2ccccc2)noc1C was read as ALDH1A1 block 3.1%, Sfp inh 8.7%, RORg inh 10µM*, Gal4-VP16 FLuc 10.0% and PLK1 PBD block 1.6%.
`C#CCOCCOCCOCCNc1nc(N2CCN(C(=O)[C@H](Cc3cc4ccccc4[nH]3)n3cc([C@@H](N)C(C)CC)nn3)CC2)nc(N2CCN(C(=O)[C@H](Cc3cc4ccccc4[nH]3)n3cc([C@@H](N)Cc4ccc(O)cc4)nn3)CC2)n1` (stereo partly drawn) gave ALDH1A1 block -3.2%, Sfp inh 50.1µM*, RORg inh -31.0% and Gal4-VP16 FLuc inconclusive.
For O=C(O)CC(Sc1n[nH]c(=S)s1)C(=O)O (stereo not drawn) the results were ALDH1A1 block 12.6µM*, Sfp inh 15.8µM*, RORg inh -19.7%, Gal4-VP16 FLuc -9.1% and PLK1 PBD block inconclusive.
Screening Cc1cccc(C)c1-n1c(C)cc(/C=N/NC(=O)CSc2ncccn2)c1C returned ALDH1A1 block 10µM*, Sfp inh inconclusive, RORg inh inconclusive, Gal4-VP16 FLuc 15.8µM* and PLK1 PBD block -6.7%.
Screening CCCCNC(=O)c1nc(-c2cnc(C)cn2)oc1-c1ccc(Cl)cc1 returned PLK1 PBD block -9.2%.
`Cc1ccc2oc(=O)c3cnn(CC(=O)N(CCC(C)C)Cc4ccco4)c3c2c1` gave ALDH1A1 block -1.4%, Sfp inh 1.5%, RORg inh -21.6%, Gal4-VP16 FLuc -1.0% and PLK1 PBD block -3.1%.
Screening O=[N+]([O-])c1nccn1CC(O)CO (stereo not drawn) returned PLK1 PBD block -12.1%.
Cc1ccc(S(=O)(=O)N(C)C)cc1NC(=S)NC(=O)C12CC3CC(CC(C3)C1)C2 was read as ALDH1A1 block inconclusive, Sfp inh -5.5%, RORg inh 7.08µM*, Gal4-VP16 FLuc 7.08µM* and PLK1 PBD block -8.4%.
Screening Oc1ccc(-c2nc3cnccn3c2Nc2ccc3c(c2)OCCO3)cc1 returned ALDH1A1 block 39.8µM*, Sfp inh 8.3%, RORg inh 26.7%, Gal4-VP16 FLuc 0.0% and PLK1 PBD block -2.3%.
